Measured values as given in ChEMBL document CHEMBL3433997, “St. Jude Leishmania screening dataset” (2016).

Target: Glucose transporter (Leishmania mexicana) (UniProt O61059)
Test: ST_JUDE_LEISH: Cytotoxicity at 2uM final concentration against transgenic Leishmania Mexicana promastigotes LmGT2 that are glucose transport deficient and complemented with the L. Mexicana glucose transporter 2. Activity is measured by DNA content using SYBR green in vitro
Format: functional

Going from O=C(NCc1cccnc1)C(c1cc2ccccc2o1)N1CCN(C(c2ccccc2)c2ccccc2)CC1 (stereo not given) to Cc1cc(NCCc2ccc(O)cc2)nc(NCC(c2ccccc2)c2ccccc2)n1, the inhibition rises from 0.65% to 5.19%.

Compared with CCOCCCNc1sc(S(=O)(=O)c2ccccc2)nc1S(=O)(=O)c1ccc(C)cc1, COc1ccc2c(=NN=Cc3c(OC)ccc4ccccc34)cc(C)[nH]c2c1 is lower in inhibition: 9.56% for the first, 4.08% for the second.

First: CCCNCc1ccc(-c2ccc(CN(Cc3ccc4c(c3)OCO4)C(=O)Cc3cccnc3)cc2)nc1
Second: CCc1cn(CC(=O)N(CCOc2ccc(-c3ccc(C(F)(F)F)cc3)cc2)CCN(CC)CC)c(SCc2ccc(F)cc2)nc1=O
The inhibition of the first is higher: 10.2% for the first, -0.06% for the second.

Compared with CCn1c(-c2nonc2N)nc2c(-c3cccc(NC(=O)Nc4ccc(C(F)(F)F)cc4)c3)ncc(OCCCN)c21, O=C(Nc1ccc(Cl)cc1)Nc1cccc(-c2cccc(-c3nc4cc(C(F)(F)F)ccc4[nH]3)c2)c1 is lower in inhibition: 3.54% for the first, -2.27% for the second.

Compared with COc1ccc(-c2ccc(NC(=O)c3ccc(Cl)cc3)cc2)cc1CN1CCCN(C)CC1, Cc1cc(C2CCN(CCCCNC(=O)c3ccc(NC(=O)c4ccc(Cl)cc4)cc3)CC2)c(C)cc1OCc1nccn1C is lower in inhibition: 5.6% for the first, 0.69% for the second.

Going from COc1ccc(C2C(C(=O)Nc3ccccc3)=C(C)Nc3c(C(=O)Nc4ccccc4)cnn32)cc1 (stereo not given) to COc1ccc(CNC(=O)NC2CCN(c3ccnc(Nc4ccc(F)cc4)n3)C2)cc1 (stereo not given), the inhibition rises from 0.09% to 7.65%.

Going from Nc1ccc(Oc2ccc(Cc3cnc(N)nc3N)cc2)cc1 to Cc1ccc(-n2c(C)nc3c(Nc4ccc(-c5ccncc5)cc4)ncnc32)c(C)c1, the inhibition rises from 3.87% to 81%.

Compared with O=C(Nc1ccc(C(F)(F)F)cc1)c1cccc(S(=O)(=O)NC2CCN(Cc3ccccc3)C2)c1 (stereo not given), O=C(Nc1cccc(-c2cc(-c3c(Cl)cccc3Cl)no2)c1)c1cnc2ccccc2c1 is higher in inhibition: 3.95% for the first, 6.2% for the second.

Compared with CC(C)(CNC(=O)[C@@H]1CCCN(CCOc2ccc(Cl)cc2)C1)c1nc(-c2ccc(Cl)c(O)c2)c(-c2ccncc2)[nH]1, COc1ccc(Cl)cc1N1CCN(CCCNC(=O)c2ccc(-c3nc4cc(Cl)c(Cl)cc4[nH]3)c(C)c2)CC1 is higher in inhibition: 0.11% for the first, 1.04% for the second.

First: Cc1cc(C)c2oc(-c3cccc(NC(=O)c4ccc([N+](=O)[O-])o4)c3C)nc2c1
Second: COc1ccc(NC(=O)C2c3ccccc3C(=O)N(C3CCCC3)C2c2cccs2)cc1OC (stereo not given)
The inhibition of the first is higher: 1.45% for the first, 0.45% for the second.

First: CCCc1cc(NC2CCN(C)CC2)nc(Nc2ccc(C)cc2)n1
Second: O=C(NCCCCCN1CCC(c2c[nH]c3ccccc23)CC1)Nc1cccc(Br)c1
The inhibition of the first is lower: 2.46% for the first, 5.45% for the second.

Compared with Nc1c(Cl)cc(C(O)CNCCCCCCOCCc2ccc(O)cc2)cc1Cl (stereo not given), CCCCCCCN1CCC(NC(=O)Nc2ccnc3ccc(OC)cc23)C(C(=O)OCC)C1 (stereo not given) is lower in inhibition: -2.56% for the first, -2.59% for the second.

Molecule COc1ccc(C(=O)N2CCc3cc4nccc(N5CCN6CCC[C@H]6C5)c4cc32)cc1 has an inhibition of 4.3%.
